This passage reports activity increase over dofetilide control, less the hit threshold results from PubChem BioAssay AID1835 (Johns Hopkins Ion Channel Center, 2009).

Molecules are shown by their SMILES. The campaign covered roughly 2,400 compounds. About 750 (31%) were called active.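 Rule for the calls: active = median signal gain over dofetilide-blocked control wells reaching their mean plus 3 SD, so readout 1 at least 0; inactive = the rest.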 This is one part of the list.

Sequence of Voltage-gated inwardly rectifying potassium channel KCNH2 (Homo sapiens) (Q12809 whole entry, looked up): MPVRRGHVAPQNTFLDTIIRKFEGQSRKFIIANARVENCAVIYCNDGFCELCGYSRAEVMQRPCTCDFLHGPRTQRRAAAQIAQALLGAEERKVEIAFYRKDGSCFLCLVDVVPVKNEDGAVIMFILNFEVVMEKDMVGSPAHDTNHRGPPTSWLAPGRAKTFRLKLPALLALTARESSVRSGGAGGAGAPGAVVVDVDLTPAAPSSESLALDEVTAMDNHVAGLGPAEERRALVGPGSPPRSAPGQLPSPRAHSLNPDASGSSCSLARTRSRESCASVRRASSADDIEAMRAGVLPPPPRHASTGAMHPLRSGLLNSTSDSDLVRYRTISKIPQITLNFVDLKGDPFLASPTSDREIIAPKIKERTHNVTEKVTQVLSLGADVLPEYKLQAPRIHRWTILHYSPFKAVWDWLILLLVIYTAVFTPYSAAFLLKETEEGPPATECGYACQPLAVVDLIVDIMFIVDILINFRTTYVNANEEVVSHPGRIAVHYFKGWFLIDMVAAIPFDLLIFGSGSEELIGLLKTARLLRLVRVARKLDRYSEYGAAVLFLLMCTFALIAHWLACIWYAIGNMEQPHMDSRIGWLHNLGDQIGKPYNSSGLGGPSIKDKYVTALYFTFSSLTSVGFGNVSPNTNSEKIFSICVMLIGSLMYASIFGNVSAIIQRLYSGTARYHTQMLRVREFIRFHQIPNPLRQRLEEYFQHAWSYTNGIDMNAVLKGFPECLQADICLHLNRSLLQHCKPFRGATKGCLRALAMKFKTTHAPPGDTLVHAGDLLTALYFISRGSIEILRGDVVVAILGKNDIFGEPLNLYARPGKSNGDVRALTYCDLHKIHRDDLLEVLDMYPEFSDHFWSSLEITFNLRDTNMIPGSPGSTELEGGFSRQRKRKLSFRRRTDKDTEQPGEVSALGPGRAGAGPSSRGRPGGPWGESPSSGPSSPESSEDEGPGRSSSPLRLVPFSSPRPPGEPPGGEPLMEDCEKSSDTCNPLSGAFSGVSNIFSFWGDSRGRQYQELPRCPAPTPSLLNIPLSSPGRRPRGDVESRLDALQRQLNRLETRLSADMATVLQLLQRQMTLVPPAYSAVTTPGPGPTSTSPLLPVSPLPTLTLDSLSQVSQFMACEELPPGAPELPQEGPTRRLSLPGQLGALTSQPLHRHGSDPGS

This experiment has as its target Voltage-gated inwardly rectifying potassium channel KCNH2 (Homo sapiens) (UniProt Q12809). Briefly: hERG protection against dofetilide inhibition, confirmation, cell-based, thallium flux, duplicate retest, dofetilide IC70 (AID 1835). As to conditions: hERG cell line, FluxOR thallium flux, dofetilide-blocked; at 10 µM; active compounds read high. (The hERG channel carries a current that helps repolarise heart muscle cells.)
On to `Cc1ccccc1-c1nnn(CC(=O)NCc2ccc3c(c2)OCO3)n1`, for which the activity increase over dofetilide control, less the hit threshold is -13% (inactive).

`Cc1ccc(N=Cc2cc(Br)cc(Cl)c2O)cc1`: the activity increase over dofetilide control, less the hit threshold was -10% (inactive).

For the compound `O=C(N/N=C/c1ccc(Sc2ccccn2)o1)c1cc2ccccc2cc1O`, the activity increase over dofetilide control, less the hit threshold is 7% (active).

With `COC(=O)C1=C(C)NC2=C(C(=O)CCC2)C1c1ccc(-c2ccsc2C(=O)OC)o1` (stereo unspecified), the activity increase over dofetilide control, less the hit threshold is 26% (active).

As to `COC(=O)Cn1c(=NC(=O)c2sc3ccccc3c2Cl)sc2cc(S(N)(=O)=O)ccc21`, the activity increase over dofetilide control, less the hit threshold was -2% (inactive).

Regarding `S=c1[nH]c(-c2ccc(Cl)cc2)cs1`, the activity increase over dofetilide control, less the hit threshold is 136% (active).

On to `O=C(NCc1cccs1)C1CC(c2ccc(F)cc2)=NO1` (stereo unspecified), for which the activity increase over dofetilide control, less the hit threshold is -24% (inactive).

Consider `COc1nccnc1NS(=O)(=O)c1ccc(NC(=S)NC(=O)c2ccccc2F)cc1`, for which the activity increase over dofetilide control, less the hit threshold is -17% (inactive).

As for `C/C(=N\Nc1cc(N2CCOCC2)ncn1)c1cccc([N+](=O)[O-])c1`, the activity increase over dofetilide control, less the hit threshold was -24% (inactive).

For the compound `Cc1ccc(CNS(=O)(=O)c2cc3c4c(c2)CCN4C(=O)CC3)cc1`, the activity increase over dofetilide control, less the hit threshold is -9% (inactive).

As to `O=C(Nc1nc2c(F)cc(F)cc2s1)C1COc2ccccc2O1` (stereo unspecified), the activity increase over dofetilide control, less the hit threshold was -6% (inactive).

In the case of `O=c1c2ccccc2[nH]c(=S)n1CCc1ccccc1`, the activity increase over dofetilide control, less the hit threshold is 20% (active).

In the case of `Cc1c(C#N)c(O)[nH]c(=O)c1N=Nc1ccc(Br)cc1C(=O)O`, the activity increase over dofetilide control, less the hit threshold is 46% (active).

Consider `Cc1ccc(CNC(=O)C2=CCN(S(=O)(=O)c3ccc(C)cc3)CC2)cc1`, for which the activity increase over dofetilide control, less the hit threshold is -24% (inactive).

Take `S=c1nc(C2CCCCC2)[nH]c2ccccc12`: the activity increase over dofetilide control, less the hit threshold was 4% (active).

As for `O=c1ccn(Cc2ccc(F)cc2)c2ccnc(C(F)(F)F)c12`, the activity increase over dofetilide control, less the hit threshold was -15% (inactive).

On to `O=C(CNC(=O)c1ccccc1)NCc1ccc(Cl)cc1`, for which the activity increase over dofetilide control, less the hit threshold was -8% (inactive).

`COc1ccc(-n2c(=S)[nH]c3ccccc3c2=S)cc1`: the activity increase over dofetilide control, less the hit threshold is -12% (inactive).

Turning to `CCCCNC(=O)c1onc(CSc2nc3ccccc3[nH]2)c1C(=O)NCCCC`, the activity increase over dofetilide control, less the hit threshold is -12% (inactive).

With `O=C(COc1ccccc1[N+](=O)[O-])Nc1cc(Cl)ccc1C(=O)O`, the activity increase over dofetilide control, less the hit threshold is -10% (inactive).

As for `C/C(=C/CCC(C)C1CCC2(C)C3CCC4C(C)(C)C(=O)CCC4(C)C3=CCC12C)C(=O)O` (stereo unspecified), the activity increase over dofetilide control, less the hit threshold was 15% (active).

Take `Cc1cccc(C(=O)NC(=S)N2CCc3ccccc3C2)c1`: the activity increase over dofetilide control, less the hit threshold was 32% (active).

For the compound `CC1CN(C(=S)NC(=O)c2ccc(Cl)cc2)CC(C)O1` (stereo unspecified), the activity increase over dofetilide control, less the hit threshold is 5% (active).

On to `O=c1c(O)c(-c2ccc3c(c2)OCO3)oc2ccccc12`, for which the activity increase over dofetilide control, less the hit threshold was 6% (active).

On to `O=C1C=C(c2ccccc2)OC(=O)C1C(=O)c1ccccc1` (stereo unspecified), for which the activity increase over dofetilide control, less the hit threshold is -4% (inactive).

For the compound `CC1=CCC[C@@H]2[C@@](C)(CC/C(C)=C/C(=O)O)[C@H](C)CC[C@@]12C`, the activity increase over dofetilide control, less the hit threshold was 84% (active).
